# Source: PubChem BioAssay
# HTT-AS act: Primary qHTS for Identification of Small Molecule Activators of Huntingtin-Antisense Promoter Activity | HEK293 HTT-AS promoter firefly luciferase reporter, 24 h; response scale: percent change from vehicle, -100% = no light | Potency, µM (series often up to 57.5 µM), inactives show at the highest dose activity change, positive = activation, hits mostly activators | hit rate 0.24% among 48,000 | AID 1508624, 2021; also: potency is read from the fitted curve at half-maximal effect; nearly all actives have a fitted effect of over 55% in size
#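 Firefly luciferase readout (Dual-Glo, 10 min RT) after 24 h, 37 °C compound exposure (final up to 57.5 uM) of HEK293 reporter cells cultured 24 h beforehand; PTC124 at 50 uM final as control inhibitor; activity scaled vehicle 0%, zero RLU -100%.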
# GPR32 ag: qHTS for Agonists of Human Resolvin D1 Receptor DRV1 | Probable G-protein coupled receptor 32 (Homo sapiens), O75388 | CHO-K1 GPR32 beta-arrestin PathHunter luminescence, 90 min; zero percent set by DMSO-only wells | activation, % at 76.9 µM | hit rate 2.5% among 48,000 | AID 1346428, 2018;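 active = activation of at least 60% and not above a set upper limit, about 1 call in 100 departs from these limits; inconclusive = activation of 40% to 60%, or above that upper limit; inactive = activation under 40%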; also: 0% is about no effect
#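 Luminescent readout of beta-Gal complementation quantifies ligand-induced beta-arrestin association with GPR32 in CHO-K1 cells; 90 min compound incubation at 37 °C, detection 1 h at room temperature.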
# NTMT1 inh: Primary qHTS for Inhibitors of N-terminal methyltransferase 1 (NTMT1): MTaseGlo Assay; NTMT1 MTase-Glo SAH luminescence, purified enzyme; AID 1645870, 2021; Potency, µM (top dose mostly 114 µM), for inactives: at the top dose activity change, negative = inhibition, hits mostly inhibitors; hit rate 2.5% among 59,000; N-terminal Xaa-Pro-Lys N-methyltransferase 1 (Homo sapiens), Q9BV86;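 also: potency is read from the fitted curve at half-maximal effect; plate controls were DMSO vehicle for no effect and no enzyme for full effect; nearly all actives have a fitted effect of over 65% in size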
# Target sequence (Q9BV86 whole entry, looked up): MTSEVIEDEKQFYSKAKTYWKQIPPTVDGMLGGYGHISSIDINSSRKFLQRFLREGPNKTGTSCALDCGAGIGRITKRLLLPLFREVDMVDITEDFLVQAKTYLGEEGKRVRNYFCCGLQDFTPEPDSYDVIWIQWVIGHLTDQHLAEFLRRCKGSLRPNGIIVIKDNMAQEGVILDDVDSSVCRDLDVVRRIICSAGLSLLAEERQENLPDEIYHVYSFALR
# HTT promoter inh: Primary qHTS for Identification of Small Molecule Inhibitors of Huntingtin Promoter Activity; AID 1508623, 2021; HEK293 HTT promoter firefly luciferase reporter, 24 h; hit rate 0.93% among 48,000; Potency, µM (highest dose often 57.5 µM), for the others: top-dose activity change, negative = inhibition, actives largely listed as inhibitors; also: potency is read from the fitted curve at half-maximal effect; nearly all actives have a fitted effect of over 50% in size
#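 HEK293 cells carrying firefly luciferase reporters were seeded at 2,500 per well in Opti-MEM and cultured for 24 h. They were then treated with compounds at up to 57.5 uM final for 24 h at 37 degrees C before Dual-Glo luminescence readout.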
# FH mod: Identification of activators of human fumarate hydratase by quantitative high-throughput screening; Potency, µM (top dose mostly 79.9 µM), for inactives: at the top dose activity change, negative = inhibition, most hits filed as inhibitors; hit rate 0.22% among 54,000; FH coupled MDH/diaphorase resazurin fluorescence, 15 min; Fumarate hydratase, mitochondrial (Homo sapiens), P07954; also: potency is read from the fitted curve at half-maximal effect; % is scaled to controls: 0 for no effect and ±100 for the full control effect; the screen sought activators but most active calls are inhibition curves; nearly all actives have a fitted effect of over 45% in size
# Sfp qHTS opt: qHTS Assay for Inhibitos of Bacillus subtilis Sfp phosphopantetheinyl transferase (PPTase): Chemistry Optimization Followup. hit rate 78% among 230. Potency, µM (titrated, usually from 114 µM), inactives show at the top dose activity change, negative = inhibition, hits mostly inhibitors. purified Sfp PPTase enzyme activity, qHTS. shares compounds with NTMT1 inh
# Bsub HM489 growth: qHTS for Inhibitos of Bacillus subtilis Sfp phosphopantetheinyl transferase (PPTase): Chemistry Optimization Followup in B. Subtilis HM489. shares compounds with NTMT1 inh. hit rate 50% among 220. Potency, µM (titrated, usually from 114 µM), for inactives: top-dose activity change, negative = inhibition, hits mostly inhibitors. B. subtilis HM489 (acpS-) growth, BacTiter-Glo, 5 h
# Sfp gel opt: Gel-Based Assay for Inhibitos of Bacillus subtilis Sfp phosphopantetheinyl transferase (PPTase): Chemistry Optimization Followup; shares compounds with NTMT1 inh; purified Sfp PPTase, gel-based product detection; Potency, µM (series often up to 250 µM), for inactives: top-dose activity change, negative = inhibition, most hits filed as inhibitors; hit rate 54% among 220
# Sfp gel: qHTS Assay for Inhibitors of Bacillus subtilis Sfp phosphopantetheinyl transferase (PPTase): Gel Based Assay. shares compounds with NTMT1 inh. purified Sfp PPTase, gel-based product detection. Potency, µM (top dose mostly 250 µM), without a hit: at the top dose activity change, negative = inhibition, actives largely listed as inhibitors. hit rate 90% among 45. AID 602362, 2012
# Sfp inh SAR2: qHTS Assay for Inhibitors of Bacillus subtilis Sfp phosphopantetheinyl transferase (PPTase): SAR Round 2. hit rate 87% among 230. shares compounds with NTMT1 inh. Potency, µM (series often up to 57.1 µM), without a hit: top-dose activity change, negative = inhibition, usual class: inhibitors. purified Sfp enzyme, PPTase activity, qHTS. AID 602370, 2012
# hGST ctr: qHTS Assay for Inhibitors of Bacillus subtilis Sfp phosphopantetheinyl transferase (PPTase): SAR in hGST A1-1; shares compounds with NTMT1 inh; hGST A1-1 enzyme activity counter-screen, qHTS; Potency, µM (titrated, usually from 114 µM), for the others: top-dose activity change, negative = inhibition, usual class: inhibitors; 55 tested, under 10 active
# HSD17B4 inh: Extended Characterization of HPGD Inhibitors: Counterscreen Against HSD17b4 | shares compounds with NTMT1 inh | purified HSD17B4, estradiol/NAD+, NADH fluorescence | Potency, µM (series often up to 57.1 µM), for the others: at the top dose activity change, negative = inhibition, hits mostly inhibitors | hit rate 10% among 230 | AID 743187, 2013
# ALDH1A1 inh: Extended Characterization of HPGD Inhibitors: Counterscreen Against ALDH1A1; Potency, µM (doses to about 57.1 µM), for inactives: top-dose activity change, negative = inhibition, usual class: inhibitors; shares compounds with NTMT1 inh; hit rate 93% among 230; recombinant ALDH1A1, NADH fluorescence, propionaldehyde/NAD+
# Target sequence (P00352 whole entry, looked up): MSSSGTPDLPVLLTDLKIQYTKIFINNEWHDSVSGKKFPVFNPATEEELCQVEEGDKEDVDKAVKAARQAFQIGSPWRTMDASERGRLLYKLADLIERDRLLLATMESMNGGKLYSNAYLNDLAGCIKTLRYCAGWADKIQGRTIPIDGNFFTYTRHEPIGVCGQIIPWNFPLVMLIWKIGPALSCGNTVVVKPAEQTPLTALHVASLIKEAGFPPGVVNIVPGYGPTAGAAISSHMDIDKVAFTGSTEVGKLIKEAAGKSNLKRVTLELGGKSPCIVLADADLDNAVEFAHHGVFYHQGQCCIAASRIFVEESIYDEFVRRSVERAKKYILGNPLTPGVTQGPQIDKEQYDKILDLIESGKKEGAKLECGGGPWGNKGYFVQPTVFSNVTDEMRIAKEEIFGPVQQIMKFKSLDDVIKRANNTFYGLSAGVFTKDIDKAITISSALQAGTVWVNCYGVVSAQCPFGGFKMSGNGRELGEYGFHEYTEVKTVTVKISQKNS
# NNMT counter: Counterscreen qHTS for Inhibitors of N-terminal methyltransferase 1 (NTMT1): NNMT MTaseGlo assay; shares compounds with NTMT1 inh; NNMT MTase-Glo luminescence, SAH detection; Potency, µM (series often up to 57.1 µM), for inactives: at the top dose activity, negative = inhibition, usual class: inhibitors; hit rate 10% among 120; AID 1645878, 2021
# An asterisk follows results filed as active; ? = inconclusive; / = not tested or not shown; [ ] = remark or other dose. Only some compounds are listed: those with a hit (about 4.7% of all), similar ones and a draw of the others. Unless noted, calls follow the shape of the dose curve; as a rule, active = well fitted curve in the direction sought with a large enough effect; inconclusive = small, poorly fitted or top-dose-only effect, or another doubt; inactive = no such curve, though single readings can be large; an effect the other way counts as inactive or inconclusive.
SMILES,HTT-AS act,GPR32 ag,NTMT1 inh,HTT promoter inh,FH mod,Sfp qHTS opt,Bsub HM489 growth,Sfp gel opt,Sfp inh SAR2,HSD17B4 inh,ALDH1A1 inh,others
COc1cc(O)c(C(CC(=O)N2CCC[C@@H](C)C2)c2ccc3c(c2)OCO3)c(OC)c1 (some centres undefined),/,/,6%[228 µM],/,/,/,/,/,/,/,/,
CCOC(=O)c1ccccc1NC(=O)CSc1cn(CC(=O)N2CCOCC2)c2ccccc12,-17%,-11,3%,-11%,-6%,/,/,/,/,/,/,
COc1cccc(NC(=S)N2CCN(c3cccc(C(F)(F)F)c3)CC2)n1,/,/,/,/,/,13µM*,42µM*,20µM*,11µM*,19µM*,15µM*,
COc1cc(Nc2c(C#N)cnc3cc(OCCCN4CCN(C)CC4)c(OC)cc23)c(Cl)cc1Cl,-32%,46,7.9µM*,?,-17%,/,/,/,/,/,/,NNMT counter=20µM*
FC(F)(F)c1cccc(N2CCN(C(=S)Nc3cc(C(F)(F)F)ccn3)CC2)c1,/,/,?,/,/,5.1µM*,7.4µM*,?,?,-12%,19µM*,Sfp gel=-5%;hGST ctr=?
CCc1nc(C(N)=O)c(Nc2ccc(N3CCC(N4CCN(C)CC4)CC3)c(OC)c2)nc1NC1CCOCC1,/,/,20µM*,/,-1%[53.3 µM],/,/,/,/,/,/,NNMT counter=-16%[38.3 µM]
S=C(Nc1cc(Cl)ccn1)N1CCN(c2cccc(Cl)c2Cl)CC1,/,/,?,/,/,4.1µM*,/,/,16µM*,-13%,6.8µM*,hGST ctr=-6%
COc1ccccc1-c1nc(SCC(=O)NCc2ccccc2)c2c(=O)n(C)c(=O)n(C)c2n1,-4%,10,-9%,0%,-5%,/,/,/,/,/,/,
CC[N+]1(C/C2=C/CCCCCC2)CCC(NC(=O)C2c3cc(Cl)ccc3Oc3ccc(Cl)cc32)CC1 (centres undefined),/,/,?,/,2%,/,/,/,/,/,/,NNMT counter=?
Cn1c2cc(CO)sc2c2cnn(Cc3ccccc3F)c(=O)c21,/,/,8%[57.5 µM],/,/,/,/,/,/,/,/,
CCN(CC)c1ccc(NC(=O)CCc2c(C)nc3ncnn3c2C)c(C)c1,-22%,-3,-15%,-13%,-2%,/,/,/,/,/,/,
Cc1cc(C)nc(NC(=S)N2CCN(c3noc4ccccc34)CC2)c1,/,/,?,/,/,3.3µM*,?,-67%,2.9µM*,-18%,17µM*,
Cc1ccc(-n2c(SCC(=O)Nc3ccc4c(c3)OCO4)nc3c([nH]c4ccccc43)c2=O)cc1,5%,-37,4%,-8%,-20%,/,/,/,/,/,/,
CCN1CCN(C(=S)c2ccc(O)cc2)CC1,/,/,-21%,/,/,19µM*,-26%,?,18µM*,-18%,?,
CCS(=O)(=O)N1CCCC(C(=O)NCCOC)C1 (centres undefined),-7%,-9,-1%,-13%,-10%,/,/,/,/,/,/,
CNC(C)C(=O)NC(C(=O)N1CCCC1c1nc(C(=O)c2ccc(F)cc2)cs1)C1CCCCC1 (centres undefined),/,/,3%[57.5 µM],/,7%,/,/,/,/,/,/,
CSc1cccc(Nc2nc3c(S(=O)(=O)c4ccccc4)nnn3c3ccc(Cl)cc23)c1,4%,4,10%,6%,12%,/,/,/,/,/,/,
CCC(=O)N1CCc2cc(CNC(=O)c3ccccc3C)ccc21,?,-14,?,45%,-37%,/,/,/,/,/,/,
Cc1cccc(NC(=O)C(=O)NCCc2csc(-c3ccc(F)cc3)n2)c1C,-11%,16,10%,-28%,-12%,/,/,/,/,/,/,
FC(F)(F)c1cccc(N2CCN(C(=S)Nc3cnccn3)CC2)c1,/,/,/,/,/,?,-53%,158µM*,?,30µM*,24µM*,
